# The panel holds about 79,000 compounds, 15% with a hit somewhere; the sample as a whole holds those more often. Unmarked numbers belong to inactive results. The source made the active and inactive calls. Cut-off read from the data, not from the text of the source: active = growth inhibition above about 70%; inactive = the rest.
# Tests used:
# [1] = NCI Yeast Anticancer Drug Screen. Data for the rad50 strain (AID 155);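 note: 0% = growth of vehicle-only cultures of the same strain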; conditions: S. cerevisiae rad50 strain growth inhibition; at 50.0 µM; active compounds read high
# Outline: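 Vehicle-treated cultures provide the reference for the growth inhibition reported for compound-exposed, repair-deficient yeast.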
# [2] = NCI Yeast Anticancer Drug Screen. Data for the mec2-1 strain (AID 157); conditions: S. cerevisiae mec2-1 strain, at 50.0 µM, active compounds read high
# Outline: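 Mutant yeast (mec2-1) grown with compound; growth inhibition relative to vehicle control reported.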
# [3] = NCI Yeast Anticancer Drug Screen. Data for the sgs1 mgt1 strain (AID 161);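 note: 0% = growth of cultures given vehicle only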; conditions: S. cerevisiae sgs1 mgt1 strain, at 50.0 µM, active compounds read high
# Outline: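 This yeast growth screen uses a strain with defined DNA-repair lesions; compound-treated growth is compared with vehicle-treated growth.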
# [4] = NCI Yeast Anticancer Drug Screen. Data for the cln2 rad14 strain (AID 165);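 note: 0% = growth equal to vehicle treated cultures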; conditions: S. cerevisiae cln2 rad14 strain, at 50.0 µM, active compounds read high
# Outline: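 Readout is yeast growth inhibition versus vehicle-treated controls, using a strain with cln2 and rad14 alterations exposed to compound.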
# [5] = NCI Yeast Anticancer Drug Screen. Data for the bub3 strain (AID 167); conditions: S. cerevisiae bub3 mutant strain, at 50.0 µM, active compounds read high
# Outline: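 Mutant yeast screening strain plus compound; vehicle-treated cultures serve as the 0% inhibition reference.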
# [6] = NCI Yeast Anticancer Drug Screen. Data for the mlh1 rad18 strain (AID 175); conditions: S. cerevisiae mlh1 rad18 strain growth inhibition; at 50.0 µM; active compounds read high
# Outline: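 Genetically defined yeast (DNA repair-deficient) exposed to compounds; growth inhibition determined relative to vehicle.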
SMILES,growth inhibition [1],growth inhibition [2],growth inhibition [3],growth inhibition [4],growth inhibition [5],growth inhibition [6]
O=C1OCC2Cc3ccccc3C(c3ccccc3)=C12 (stereo unspecified),-3.85%,-6.3%,-1.3%,-31.5%,11.3%,-1%
NC(=O)c1nnn(-c2ccccc2)n1,-9.75%,-8.9%,-10%,-12.3%,-5.75%,-12.7%
O=C(Nc1ccc(Cl)cc1)P(=O)(O)c1ccccc1,-11.8%,-0.95%,-23.1%,-26.8%,-16.8%,18.1%
CC(C)c1cccc2ccccc12,2.85%,0.2%,-2.9%,-13.8%,-4.7%,13.4%
O=C(NCCNCCO)N/N=C/c1ccc([N+](=O)[O-])cc1,-8.75%,-7.35%,-1.4%,36.6%,0.3%,-3.65%
Cc1ccc(S(=O)(=O)NC(=O)C#CCOC2CCCCO2)cc1 (stereo unspecified),8.7%,-0.85%,-3.3%,14.3%,22.6%,18.2%
CCC1=CCN2CCC34c5cc(C6(C(=O)OC)CC7CC(CC)CN(CCc8c6[nH]c6ccccc86)C7)c(OC)cc5N(C)C3C(O)(C(=O)OC)C(OC(C)=O)C1C24 (stereo unspecified),0.2%,9.25%,-3.95%,3.95%,-1.55%,10.6%
CCC(C)(O)C(=O)O (stereo unspecified),9.8%,-9.4%,-32.4%,-4.75%,-13.3%,-15.2%
CC(=O)Nc1cc(N)ccc1C,7.15%,4.45%,1.65%,-18.2%,10.6%,-14.3%
CCCCOC(=O)c1ccc(NC(=O)Nc2cc([N+](=O)[O-])ccc2F)cc1,56.4%,54.6%,63%,54.6%,12.3%,71.2% (active)
COc1cccc2c1C(=O)c1c(O)c3c(c(O)c1C2=O)CC(O)(C(C)=O)CC3OC1CC(NC(=O)C(CCCCN)NC(=O)C(N)CCN)C(O)C(C)O1 (stereo unspecified),9.1%,-1.15%,-0.5%,12.8%,15.9%,14.6%
C(=Nc1cnc2ccccc2c1)c1ccc2ccccc2n1,-5.3%,-13.4%,-11.3%,-6.2%,-55.9%,-14.8%
Cn1cnc2c(=S)nc[nH]c21,7.75%,-10%,-25.1%,-9.9%,-8.75%,-20.9%
O=C(O)CSc1n[nH]c(-c2ccccc2)n1,-14.2%,-4.3%,-7.5%,2.55%,2.3%,-9.35%
O=C(O)c1ccc(S(=O)(=O)c2ccccc2[N+](=O)[O-])cc1,-12.9%,-10.3%,-35.8%,-19%,-12.1%,-38.6%
Nc1ncnc2c1ncn2CCCCCO,5.15%,49.7%,13.7%,7.35%,3.45%,13.3%
CC(C)c1ccccc1OC(=O)c1cccc(Br)c1,-19%,-1.95%,0.35%,-23.1%,13.9%,1.5%
C=C(C(N)=O)c1ccc([N+](=O)[O-])o1,52.4%,44.7%,62.4%,30%,19.8%,90% (active)
Cc1cc(S(=O)(=O)Nc2nnc3c4ccccc4cnn23)c(S)cc1Cl,-38%,-24.4%,-21%,2.7%,-15.8%,-31.6%
CCc1ccc(OC/C=C(\C)CCC2OC2(C)CC)cc1 (stereo unspecified),-4.15%,4.5%,19.8%,4%,32%,-2.8%
COC(=O)CCc1nc2ccccc2c(=O)[nH]1,6.45%,1.05%,-6.05%,-35.8%,-14.9%,-12.4%

SMILES,growth inhibition [1],growth inhibition [2],growth inhibition [3],growth inhibition [4],growth inhibition [5],growth inhibition [6]
COc1ccc(CC2(C(=O)O)NCCc3cc(O)c(OC)cc32)cc1O (stereo unspecified),16.7%,-3.25%,-13.7%,4.15%,-0.5%,-5.5%
N#CC1C(=O)NC(=O)C(C#N)C1c1ccc(Cl)cc1Cl (stereo unspecified),38.9%,10.1%,32.6%,22.1%,-3.55%,19.9%
Cc1cn(C2CC(O)C(COC(=O)C(C)(C)C)O2)c(=O)[nH]c1=O (stereo unspecified),16.9%,-0.35%,3.85%,-0.1%,-18.5%,-47.5%
CC(C)(Cl)C1CCC(CC(Cl)(Cl)Cl)CC1 (stereo unspecified),5.3%,-16.4%,0.6%,-26.9%,11.9%,9.75%
CN(C)C(=O)Nc1cccc2c(NC(=O)N(C)C)cccc12,-1.4%,4.4%,10.7%,11.9%,-4.45%,-1.55%
CN(C)CCNCCN,4%,-28.4%,-6.2%,-1.55%,-9.75%,-15.6%
CCN(CC)C(=O)c1cccc(C(=O)N(CC)CC)n1,11.1%,3.6%,10.2%,39.4%,21.4%,24.7%
Cc1cc([N+](=O)[O-])c(C)c(Br)c1C,-8.45%,-20.2%,-37.7%,4.65%,-38.5%,-0.85%
COc1cccc(C2c3cc4c(cc3OC(NNC(N)=O)C2C)OCO4)c1O (stereo unspecified),-12.8%,-8.6%,2.55%,9.9%,-2.75%,-7.35%
Cn1c2ccccc2c2ccc3c(c21)C(=O)NC3=O,15.6%,10.7%,-7.75%,-7.7%,-21.9%,13.3%
COc1cc2c(c(OC)c1OC)-c1ccc(OC)c(=O)cc1C(NC(=S)Nc1ccccc1)CC2 (stereo unspecified),96.5% (active),96.8% (active),96.8% (active),93.5% (active),95.6% (active),96.5% (active)
O=S(=O)(NCCNS(=O)(=O)c1ccccc1)c1ccccc1,-10.4%,-13.8%,10.5%,-44.5%,1.55%,4%
O=C1c2ccccc2C2(O)Oc3cccc(O)c3C12O (stereo unspecified),6.45%,4.55%,-2%,-14.9%,2.85%,49.9%
COc1ccc(CSCc2cc(OC)c(OC)c(OC)c2)cc1,-13.5%,16.8%,-24.1%,0.3%,51.2%,-2.15%
CC1CCCCN1Cc1ccccc1COC(=O)c1ccc([N+](=O)[O-])cc1 (stereo unspecified),10.6%,-5.05%,4.8%,-29.1%,4.05%,18.6%
CC(=O)OC1CC2C(C)(CCC3C2(C)CCC2(C)C4CC(C)(C)CCC4(C)CCC32C)C1C (stereo unspecified),-28.2%,-18.3%,-7.5%,2.75%,-3.2%,3.2%
CSC(=S)c1ccc(NSc2ccccc2[N+](=O)[O-])cc1,7.6%,23.6%,46.8%,14%,20.4%,33.8%
OCCC1=CCC1,3.05%,20.9%,-3.35%,29.6%,4.95%,5.4%
O=C1C(N=Nc2ccc(Br)cc2)Sc2nc3ccccc3n21 (stereo unspecified),8.2%,-12.4%,6.45%,-27.4%,17.1%,10.3%
CC1CCc2c(nc(C#N)c(=N)n2O)C1 (stereo unspecified),8.25%,-3.2%,6.8%,-40.2%,-12.2%,-6.75%
